Records with an inconclusive call do not appear. A call without a number means that no potency is given here. The source made the active and inactive calls. The call rests on the fitted dose curve; in most records, active means well fitted inhibition curve with a large enough effect; inconclusive means small, poorly fitted or top-dose-only effect; inactive means no such curve, though single readings can be large or run the other way.
target: Protein phosphatase 1D (Homo sapiens) (UniProt O15297); assay: RapidFire Mass Spectrometry qHTS Assay for Modulators of WT P53-Induced Phosphatase 1 (WIP1) (AID 1347424); conditions: WIP1 dephosphorylation of phosphopeptide, RapidFire MS; series mostly up to 63 µM
Sequence (O15297 whole entry, looked up): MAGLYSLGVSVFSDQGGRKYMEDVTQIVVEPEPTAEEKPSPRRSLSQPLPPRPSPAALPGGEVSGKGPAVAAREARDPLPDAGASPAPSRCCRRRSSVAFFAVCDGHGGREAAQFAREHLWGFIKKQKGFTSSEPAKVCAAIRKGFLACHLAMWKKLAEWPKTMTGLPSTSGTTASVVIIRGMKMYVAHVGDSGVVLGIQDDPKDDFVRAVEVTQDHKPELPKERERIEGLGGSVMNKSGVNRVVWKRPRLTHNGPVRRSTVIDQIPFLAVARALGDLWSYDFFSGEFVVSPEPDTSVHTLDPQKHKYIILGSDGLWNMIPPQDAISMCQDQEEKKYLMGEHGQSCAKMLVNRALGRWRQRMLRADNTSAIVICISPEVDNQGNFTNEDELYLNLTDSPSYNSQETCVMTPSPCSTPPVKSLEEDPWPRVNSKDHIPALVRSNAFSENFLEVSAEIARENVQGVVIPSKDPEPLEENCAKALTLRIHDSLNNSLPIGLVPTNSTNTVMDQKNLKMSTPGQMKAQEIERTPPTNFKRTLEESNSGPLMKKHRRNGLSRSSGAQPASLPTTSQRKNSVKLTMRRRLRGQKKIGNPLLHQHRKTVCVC
In short: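 RapidFire mass spectrometry measured dephosphorylated peptide after 5 min room-temperature reaction of 2 uM VEPPL-pS-QETFS with 10 nM WIP1 (50 mM Tris-HCl pH 7.5, 30 mM MgCl2, 0.1 mM EGTA, BSA), following 1 hr compound preincubation; 1 uM isotope-labelled product standard.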

| SMILES | Potency | activity change, negative = inhibition |
| --- | --- | --- |
| c1ccc(C2CC2)c(OCC2=NCCN2)c1 | inactive |  |
| C[C@@H]1O[C@@H](O[C@H]2C[C@@H](O)[C@]3(CO)[C@H]4[C@H](O)C[C@]5(C)[C@@H](C6=CC(=O)OC6)CC[C@]5(O)[C@@H]4CC[C@]3(O)C2)[C@H](O)[C@H](O)[C@H]1O | inactive |  |
| CCC1(C2=NCCN2)Cc2ccccc2O1 (stereo unspecified) | inactive |  |
| CC(=O)[C@H]1CC[C@H]2[C@@H]3CC[C@H]4C[C@](C)(O)CC[C@]4(C)[C@H]3CC[C@]12C | inactive |  |
| Nc1ccncc1 | inactive |  |
| COc1ccccc1N1CCNCC1 | inactive |  |
| N#CC(C#N)=Cc1ccc(O)c(O)c1 | inactive |  |
| CCCN1CCC[C@@H]2Cc3nc(N)ncc3C[C@H]21 | inactive |  |
| NCC(O)c1ccc(O)cc1 (stereo unspecified) | inactive |  |
| Cc1ccc(S(=O)(=O)N[C@@H](CCCCN)C(=O)CCl)cc1 | inactive |  |
| Cn1c(CCCC(=O)O)nc2cc(N(CCCl)CCCl)ccc21 | inactive |  |
| CC[C@@H](CO)NC(=O)[C@@H]1C=C2c3cccc4[nH]cc(c34)C[C@H]2N(C)C1 | inactive |  |
| NCC(CC(=O)O)c1ccc(Cl)cc1 (stereo unspecified) |  | -7.37% [at 0.505 µM] (inactive) |
| CCCN1CCC[C@@H]2Cc3[nH]ncc3C[C@H]21 | inactive |  |
| CC[C@@H](CO)NC(=O)[C@@H]1C=C2c3cccc4c3c(cn4C)C[C@H]2N(C)C1 | inactive |  |
| O=C1NCN(c2ccccc2)C12CCN(CC1COc3ccccc3O1)CC2 (stereo unspecified) | inactive |  |
| Cc1cccc(C)c1NC(=O)CN1CCCC1=O | inactive |  |
| NCC1(CC(=O)O)CCCCC1 | inactive |  |
| Cc1cccc(C)c1NC1=NCCCS1 | inactive |  |
| COc1ccc(C(CN(C)C)C2(O)CCCCC2)cc1 (stereo unspecified) | inactive |  |
| CC(=O)[C@H]1CC[C@H]2[C@@H]3CC[C@H]4C[C@H](O)CC[C@]4(C)[C@H]3C(=O)C[C@]12C | inactive |  |
| CN1C[C@H](CNC(=O)OCc2ccccc2)C[C@@H]2c3cccc4c3c(cn4C)C[C@H]21 | inactive |  |
| NN=C(N)N | inactive |  |
| Cc1ncc(CNC(=O)N(CCCl)N=O)c(N)n1 | inactive |  |
| CC(C)=CCOc1c2occc2cc2ccc(=O)oc12 | inactive |  |
| CNCC(O)c1ccc(O)cc1 (stereo unspecified) | inactive |  |
